# “And” between values parts separate entries of the source, which are not always exact repeats. Equal values may be shown once. The source made the active and inactive calls.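 Rule for the calls, unless noted: active = compounds killing one labelled cell type while sparing the other, by normalised counts and ratio limits, not self-fluorescent; inactive = the rest.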
# Legend:
# [1] = circadian clock period modulators, cell-based, LOPAC library, luminescence reporter (AID 2774; call rule not given here;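 note: values are relative to mean of DMSO wells on each plate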); conditions: circadian reporter cells, at 7 µM, actives lie on both sides
# [2] = hESC survival regulators, cell-based (AID 493140; call rule not given here;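 note: cells exposed to compounds for four days before counting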); conditions: human embryonic stem cell survival screen; stronger effect = higher value
# [3] = liver-stage malaria parasite growth inhibition, primary screen, cell-based, HepG2, luciferase luminescence, HepG2 viability (AID 624349; in the data active = parasite load remaining mostly below about 12%, no sharp cut-off; inactive = mostly above about 10%;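 note: 100% = mean of DMSO negative control wells on the same plate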); conditions: P. berghei liver stage in HepG2, luciferase luminescence, concentration not given here; parasite load remaining: stronger effect = lower value; viability: measured here: HepG2 viability without parasites
# [4] = test system: Hepatitis C virus NS3 helicase; test: HCV NS3 helicase inhibitors, primary screen, biochemical, fluorescence polarization, LOPAC1280 library (AID 687035; in the data active = inhibition above about 37%); conditions: Purified HCV NS3 helicase, Cy5-dT15 ssDNA binding fluorescence polarization; stronger effect = higher value; concentration not given here
# [5] = Cy5 fluorescence quenching or enhancement artefacts, artefact control for HCV NS3 helicase inhibitor project, biochemical, LOPAC1280 (AID 687037; call rule not given here); conditions: Cy5-DNA-NS3h complex fluorescence interference counterscreen
# [6] = differential killing of epithelial or mesenchymal cells, primary screen, imaging, PC-3E GFP, TEM4-18 mCherry, co-culture (AID 1345086); conditions: imaging cell counts, at 1 µM; for red/green cell ratio (normalised): actives lie on both sides;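 for all read-outs here: cells exposed to compound for 72 h before imaging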;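 for red/green cell ratio (normalised): normalised mesenchymal count divided by normalised epithelial count so high means epithelial killing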
# [7] = test system: Aerobactin synthetase IucA (Klebsiella pneumoniae); test: IucA aerobactin synthetase inhibitors, biochemical, Tocris library, absorbance (AID 1345561; call rule not given here;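 note: 100% = enzyme without compound and 0% = no enzyme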); conditions: purified IucA enzyme assay, absorbance (OD) read-out; stronger effect = lower value;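 tested at 8 µM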
# [8] = test system: Aerobactin synthetase IucA (Klebsiella pneumoniae, hypervirulent); test: IucA enzyme inhibition, biochemical, LOPAC library, absorbance readout (AID 1346212; call rule not given here;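 note: 100% = no compound wells and 0% = no enzyme wells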); conditions: IucA enzyme assay, absorbance (OD) readout; stronger effect = lower value;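 tested at 8 µM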
# [9] = phospholipid biosynthesis inhibitors in animal cells, primary screen, cell-based, LOPAC library, screen 4 (AID 1347384; call rule not given here); conditions: phospholipid biosynthesis inhibition screen, at 10 µM
# [10] = survival rescue of mitochondrial mutant cells in low glucose, primary screen, MELAS cybrids, Rieske KO mouse fibroblasts, CellTiter-Glo (AID 1508586;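 active = mean z-score across replicates of 1.96 or higher in either the MELAS or the Rieske mutant cell line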;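 note: z relative to plate mean and SD of compound and empty wells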)
# [11] = test system: Aerobactin synthetase IucA (Klebsiella pneumoniae hvKP1); test: Biochemical IucA enzyme inhibition primary screen of the Spectrum library (AID 1346200; call rule not given here;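 note: 100% = wells without compound and 0% = wells lacking enzyme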); conditions: malachite green pyrophosphate, A620, at 8 µM, stronger effect = lower value
# [12] = sensitizers of A549 cells to miR-34 induction, primary screen, imaging, A549 dox-inducible miR-34, nuclei and caspase counts (AID 1347080;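 active = compounds whose cell count with miR-34 switched on is under 0.7 times the count with it off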); conditions: A549 miR-34 inducible, Hoechst nuclei count, 48 h
# [13] = measured here: epithelial PC-3E GFP cell survival
# [14] = measured here: mesenchymal TEM4-18 mCherry cell survival
# [15] = counts scaled to control wells, 1 = unselective
structure (smiles),measurement,setting,value
CCCN1CCC[C@@H]2Cc3[nH]ncc3C[C@H]21,period change,[1],-0.035 hour (inactive) and -0.145 hour (inactive)
same,survival,[2],16 (inactive)
same,parasite load remaining,[3],75.7% (inactive) and 34.7% (inactive)
same,viability,[3],68.7% and 143%
same,inhibition,[4],-2% (inactive) and -1% (inactive)
same,fluorescence ratio (interference),[5],1 (inactive)
same,red/green cell ratio (normalised),[6],1.24 (inactive)
same,normalised cell number,[6]; [13],0.89
same,normalised cell number,[6]; [14],1.1
same,remaining activity,[7],126% (inactive)
same,remaining activity,[8],117% (inactive)
same,outcome,[9],inactive
same,z-score,"[10]; MELAS cybrid survival, CellTiter-Glo 48 h, stronger effect = higher value",0.372 (inactive)
same,z-score,"[10]; Rieske KO mouse fibroblast survival, CellTiter-Glo 72 h",-0.161
C[C@@H]1[C@H](O)[C@@H](C)/C=C/C=C/CC/C=C/C=C/C=C/C=C/[C@H](OC2O[C@H](C)[C@@H](O)[C@H](N)[C@@H]2O)C[C@@H]2O[C@](O)(C[C@@H](O)[C@H](O)CC[C@@H](O)C[C@@H](O)C[C@@H](O)CC(=O)O[C@H]1C)C[C@H](O)[C@H]2C(=O)O (stereo partly specified),red/green cell ratio (normalised),[6]; [15],0.86 (inactive)
same,normalised cell number,[6]; [13],1.27
same,normalised cell number,[6]; [14],1.09
Nc1ccc(-c2ccccc2)cc1,red/green cell ratio (normalised),[6]; [15],1.07 (inactive)
same,normalised cell number,[6]; [13],0.96
same,normalised cell number,[6]; [14],1.03
COc1cc2c(cc1OC)[C@@]13CCN4CC5=CCOC6CC(=O)N2C1[C@H]6[C@H]5C[C@H]43 (stereo partly specified),parasite load remaining,[3],97.7% (inactive) and 56.5% (inactive)
same,viability,[3],63.5% and 87.4%
same,red/green cell ratio (normalised),[6],1.35 (inactive)
same,red/green cell ratio (normalised),[6]; [15],0.96 (inactive)
same,normalised cell number,[6]; [13],1.05 and 0.91
same,normalised cell number,[6]; [14],1.02 and 1.23
same,activity remaining,[11],105% (inactive)
same,fold change,[12]; stronger effect = lower value,0.942 (inactive)
same,fold change,[12]; measured here: relative caspase fold change +Dox/-Dox,2.52
same,cell count,"[12]; measured here: total cells with miR-34 induction, stronger effect = lower value",11600
same,cell count,[12]; measured here: total cells without miR-34 induction,12300
C[N+]12CC(C[C@H]1c1cccnc1)C2,red/green cell ratio (normalised),[6]; [15],1.02 (inactive)
same,normalised cell number,[6]; [13],1.14
same,normalised cell number,[6]; [14],1.16
CC[C@H](C)/C=C(C)/C=C/C1=CC2=C(Cl)C(=O)[C@](C)(OC(C)=O)C(=O)C2=CO1,red/green cell ratio (normalised),[6]; [15],1 (inactive)
same,normalised cell number,[6]; [13],0.96
same,normalised cell number,[6]; [14],0.96
Fc1ccc(C2CCNCC2COc2ccccc2)cc1 (stereo unspecified),red/green cell ratio (normalised),[6]; [15],0.82 (inactive)
same,normalised cell number,[6]; [13],1.28
same,normalised cell number,[6]; [14],1.05
CC(C)=CCC[C@H](C)[C@H]1CC[C@]2(C)C[C@H]3[C@@H](C(=O)C[C@@]3(C)O)/C(C=O)=C\C[C@@H]12,red/green cell ratio (normalised),[6]; [15],0.95 (inactive)
same,normalised cell number,[6]; [13],0.85
same,normalised cell number,[6]; [14],0.8
Fc1ccc(N2CCNCC2)c(F)c1,red/green cell ratio (normalised),[6],1.03 (inactive)
same,normalised cell number,[6]; [13],1.01
same,normalised cell number,[6]; [14],1.04
N#Cc1c(Cl)nc(NC2CC2)c2ccccc12,red/green cell ratio (normalised),[6]; [15],0.69 (inactive)
same,normalised cell number,[6]; [13],1.32
same,normalised cell number,[6]; [14],0.91
C[C@@H]1CC[C@H]2[C@@H](C)C(=O)O[C@@H]3O[C@]4(C)CC[C@@H]1[C@]32OO4,red/green cell ratio (normalised),[6]; [15],1.06 (inactive)
same,normalised cell number,[6]; [13],0.97
same,normalised cell number,[6]; [14],1.03
CCSCCC(N)C(=O)O (stereo unspecified),red/green cell ratio (normalised),[6],0.84 (inactive)
same,normalised cell number,[6]; [13],1.26
same,normalised cell number,[6]; [14],1.06
CC1(C)C(=O)C=C[C@@]2(C)C1C[C@@H](O)[C@]1(C)C2CC[C@@]2(C)[C@H](c3ccoc3)OC(=O)[C@H]3O[C@]321 (stereo partly specified),red/green cell ratio (normalised),[6],1.08 (inactive)
same,normalised cell number,[6]; [13],0.88
same,normalised cell number,[6]; [14],0.95
same,activity remaining,[11],88.4% (inactive)
COc1cc(O)c2c(=O)oc3cc(O)cc(C)c3c2c1,red/green cell ratio (normalised),[6]; [15],0.9 (inactive)
same,normalised cell number,[6]; [13],1.19
same,normalised cell number,[6]; [14],1.07
C[C@@H]1CC[C@@]2(OC1)OC1C(O)C3C4CC[C@H]5C[C@H](O[C@@H]6O[C@H](CO)[C@H](O[C@@H]7O[C@H](CO)[C@@H](O)[C@H](O[C@@H]8OC[C@@H](O)[C@H](O)[C@H]8O)[C@H]7O[C@@H]7O[C@H](CO)[C@H](O)[C@H](O[C@@H]8O[C@H](CO)[C@@H](O)[C@H](O)[C@H]8O)[C@H]7O)[C@H](O)[C@H]6O)[C@H](O)C[C@]5(C)C4CC[C@]3(C)C1[C@@H]2C (stereo partly specified),red/green cell ratio (normalised),[6],0.84 (inactive)
same,normalised cell number,[6]; [13],0.9
same,normalised cell number,[6]; [14],0.76
same,activity remaining,[11],111% (inactive)

# Source: PubChem BioAssay
